# In PubChem BioAssay (NCATS):
# Results filed as inconclusive are left out. The source made the active and inactive calls. Calls come from the whole dose curve; as a rule, active = well fitted cell-killing curve with a large enough effect; inconclusive = small, poorly fitted or top-dose-only effect; inactive = no such curve, though single readings can be large or run the other way.
# Test: qHTS of pediatric cancer cell lines to identify multiple opportunities for drug repurposing: Primary screen for SK-N-MC cells (AID 1347093);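 note: plate controls were DMSO neutral control for no effect and bortezomib for full effect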
# Conditions: SK-N-MC viability, CellTiter-Glo luminescence, 48 h; series mostly up to 46 µM; activity change, negative = cytotoxic: at the top concentration
# Method in brief: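 Metabolically active cells were quantified by ATP-dependent luminescence (CellTiter-Glo, 15 min at room temperature) following 48 h treatment. Cells had been plated at 500-1,000 per well and settled for 5 h beforehand.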
row,Structure (SMILES),"activity change, negative = cytotoxic"
1,Cc1onc(-c2c(Cl)cccc2Cl)c1C(=O)Cl,5.15% (inactive)
2,CCOC(=O)Oc1ccc(CCNC(=O)[C@H](CCSC)NC(C)=O)cc1OC(=O)OCC,-23.5% (inactive)
3,O=[N+]([O-])c1nccn1CO[C@@H](CO)[C@H](O)CO,29.9% (inactive)
4,NS(=O)(=O)c1ccc(N2CCCCS2(=O)=O)cc1,2.53% (inactive)
5,O=C(O)CCC(=O)OC[C@@H](NC(=O)C(Cl)Cl)[C@H](O)c1ccc([N+](=O)[O-])cc1,7.7% (inactive)
6,CC(=O)c1ccc(O)c(C(N)=O)c1,-8.82% (inactive)
7,O=C1c2ccccc2CCc2ccccc21,-18.1% (inactive)
8,CCOC(=O)c1ccc(NC(=O)CN2CCCCC2)cc1,-9.25% (inactive)
9,Cc1c(F)cc2c(=O)c(C(=O)O)cn3c2c1CCC3C (stereo not given),73.4% (inactive)
10,CC(C)(C)NCC(O)COc1ccccc1OCC1CCCO1 (stereo not given),0.175% (inactive)
11,Cc1ccc(O)cc1,-16.5% (inactive)
12,CCCCC(CC)CNC(=O)CC(C)OC(=O)CCC(=O)O (stereo not given),-8.55% (inactive)
13,CCN(CC)CC(=O)OCC(=O)[C@@]1(O)CC[C@H]2[C@@H]3CCC4=CC(=O)CC[C@]4(C)[C@H]3[C@@H](O)C[C@@]21C,-0.797% (inactive)
14,OCCCc1ccccc1,7.42% (inactive)
15,O=C(CCCCC(=O)Nc1c(I)cc(I)c(C(=O)O)c1I)Nc1c(I)cc(I)c(C(=O)O)c1I,3.56% (inactive)
16,Cc1cccc(OCC(O)CNC(C)(C)C)c1C (stereo not given),-15.4% (inactive)
17,Cc1ccc(C(=O)C(=O)O)cc1C,-8.67% (inactive)
18,CC(=O)Nc1c(I)c(NC(C)=O)c(I)c(C(=O)O)c1I,-2.52% (inactive)
19,CC(C)(Oc1ccc(Cl)cc1)C(=O)OCCCOC(=O)C(C)(C)Oc1ccc(Cl)cc1,-13.9% (inactive)
20,O=C(CO)[C@@H](O)[C@H](O)[C@@H](O)CO,-19.3% (inactive)
